In the supplement of paper PMC8975748:
Structures can show the parent of a compound that is named as a salt.

Tested on: Saccharomyces cerevisiae BY4741 SeMeCo community
Assay: z-score of subpopulation abundance vs DMSO median, subpopulation auxotrophic for HUM; higher = larger share of this subpopulation than in DMSO controls
Conditions: 10 µM; 24 h; SM minimal medium; subpopulation (auxotrophy): HUM
Outline: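 A Saccharomyces cerevisiae BY4741 community carried four plasmids, each restoring one auxotrophy and encoding a distinct fluorescent protein. It was pre-grown overnight to OD600 1.0, diluted to 0.3, and 70 µl was added to 384-well plates acoustically predosed with library drugs (10 µM final), then grown 24 h in minimal SM medium. Cells were paraformaldehyde-fixed and imaged by automated confocal microscopy, with single-auxotroph fluorescent strains setting thresholds and autofluorescence correction. Each subpopulation's abundance was scored as a z-score against the vehicle-well median.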

Row | Compound | z-score of subpopulation abundance
1 | CC(C)NC(=N)NC(=N)Nc1ccc(Cl)cc1 [Proguanil] | -0.17
2 | Nc1nc(O)c2ncn(CCC(CO)CO)c2n1 [Penciclovir] | 0.59
3 | C=CC(C)(O)CCC=C(C)C (stereo not drawn) [Linalool] | -0.24
4 | Cc1onc(-c2ccccc2)c1-c1ccc(S(N)(=O)=O)cc1 [Valdecoxib] | -0.83
5 | CN1[C@@H]2CC[C@H]1C[C@@H](OC(=O)c1c[nH]c3ccccc13)C2 [Tropisetron] | 0.95
6 | CC[C@H]1OC(=O)[C@H](C)[C@@H](O[C@H]2C[C@@](C)(OC)[C@@H](O)[C@H](C)O2)[C@H](C)[C@@H](O[C@@H]2O[C@H](C)C[C@H](N(C)C)[C@H]2O)[C@](C)(O)C[C@@H](C)/C(=N\OCOCCOC)[C@H](C)[C@@H](O)[C@]1(C)O [Roxithromycin] | 1.28
7 | COc1ccccc1N1CCN(CCCNc2cc(=O)n(C)c(=O)n2C)CC1 [Urapidil HCl] | -0.59
8 | O=C(O)c1cc(-c2ccc(F)cc2F)ccc1O [Diflunisal] | -2.64
9 | C=C[C@H]1CN2CC[C@H]1C[C@H]2[C@H](O)c1ccnc2ccc(OC)cc12 [Quinine HCl Dihydrate] | 0.21
10 | Cc1nc(=O)c2cc(CN(C)c3ccc(C(=O)N[C@@H](CCC(=O)O)C(=O)O)s3)ccc2[nH]1 [Raltitrexed] | -1.9
11 | CN(C)CCc1c[nH]c2ccc(C[C@H]3COC(=O)N3)cc12 [Zolmitriptan] | -0.45
12 | C[C@]12CC[C@@H]3c4ccc(O)cc4C[C@@H](CCCCCCCCC[S+]([O-])CCCC(F)(F)C(F)(F)F)[C@H]3[C@@H]1CC[C@@H]2O (stereo partly drawn) [Fulvestrant] | 1.23
13 | COc1ccc(NS(=O)(=O)c2ccc(N)cc2)nn1 [Sulfamethoxypyridazine] | -0.17
14 | Cc1[nH]c(=O)c(C#N)cc1-c1ccncc1 [Milrinone] | -1.04
15 | Cc1ccc(O)c([C@H](CCN(C(C)C)C(C)C)c2ccccc2)c1 [Tolterodine tartrate] | 1.13
16 | O=C(O)c1cc(/N=N/c2ccc(O)c(C(=O)O)c2)ccc1O [Olsalazine Sodium] | -0.73
17 | CCC(C)(Oc1ccc(C2(c3ccc(OC(C)(CC)C(=O)O)cc3)CCCCC2)cc1)C(=O)O (stereo not drawn) [Clinofibrate] | -0.82
18 | CN(C)[C@@H]1C(=O)C(C(N)=O)=C(O)[C@@]2(O)C(=O)C3=C(O)c4c(O)ccc(Cl)c4[C@@H](O)[C@H]3C[C@@H]12 [Demeclocycline HCl] | -1
19 | CCn1cc(C(=O)O)c(=O)c2cc(F)c(N3CCNCC3)nc21 [Enoxacin] | -0.01
20 | CC(C)(C)C(=O)OCOC(=O)[C@@H]1N2C(=O)[C@@H](/N=C/N3CCCCCC3)[C@H]2SC1(C)C [Pivmecillinam hydrochloride] | -0.16
21 | OC(c1ccccc1)(c1ccccc1)C12CC[N+](CCOCc3ccccc3)(CC1)CC2 [Umeclidinium bromide] | -0.43
22 | OCc1ccccc1O[C@@H]1O[C@H](CO)[C@@H](O)[C@H](O)[C@H]1O [Salicin] | -0.09
23 | OCCN(CCO)c1nc(N2CCCCC2)c2nc(N(CCO)CCO)nc(N3CCCCC3)c2n1 [Dipyridamole] | -6.13
24 | Cn1nnnc1SCC1=C(C(=O)O)N2C(=O)[C@@H](NC(=O)[C@H](OC=O)c3ccccc3)[C@H]2SC1 [Cefamandole nafate] | -0.54
25 | CC(=O)[C@@]1(O)CC[C@H]2[C@@H]3C[C@H](C)C4=CC(=O)CC[C@]4(C)[C@H]3CC[C@@]21C [Medroxyprogesterone] | -0.08
26 | CC[N+](CC)(CC)CC [Tetraethylammonium bromide] | -0.37
27 | CCCCOc1cc(C(=O)OCCN(CC)CC)ccc1N [Oxybuprocaine HCl] | 0.57
28 | C[N+]1(C)[C@@H]2CC[C@H]1C[C@@H](OC(=O)C(O)c1ccccc1)C2 (stereo partly drawn) [Homatropine Methylbromide] | 0.4
